These results are taken from PubChem BioAssay AID2320 (National Center for Advancing Translational Sciences (NCATS), 2010).

Each structure is given as a SMILES string. Inconclusive results are not listed. Values without a mark were called inactive. Calls of active or inactive are those of the source. Calls follow the shape of the full dose curve.
Potency is read from the fitted curve at half-maximal effect.

The test can be described thus: A qHTS for Small Molecule Inhibitors of Shiga Toxin (Confirmatory). Also: nearly all actives have a fitted effect of over 75% in size. As to activity, positive = inhibition of toxin: 0% is about no effect. The note with it: Cell-based Shiga toxin protection reporter assay; series mostly up to 38.3 µM; activity, positive = inhibition of toxin: at the top concentration.
For the molecule `O=C(O)C1CCCCC1C(=O)Nc1ccc(-c2ccccc2)cc1` (stereo not drawn), the Potency is 10 µM (active).

Regarding `O=C(/C=C/Nc1ccc(F)cc1F)c1ccco1`, the Potency was 0.225 µM (active).

For `CON(C)S(=O)(=O)c1cccc(C(=O)NC2CCSc3ccccc32)c1` (stereo not drawn), the “activity, positive = inhibition of toxin” value is -17.3%.

In the case of `C/C1=C\[C@@H](O)C(C(C)C)C(OC(=O)c2ccc(O)cc2)C/C(C)=C/CC1` (stereo partly drawn), the Potency was 17.9 µM (active).

As to `CCOC(=O)C1=C(C)NC(=O)NC1c1ccc(OCC(=O)Nc2ccccc2)c(OC)c1` (stereo not drawn), the “activity, positive = inhibition of toxin” value was -50.5%.

For the molecule `CN(C)C(CNC(=O)CCC(=O)c1ccc(Br)cc1)c1ccccc1` (stereo not drawn), the “activity, positive = inhibition of toxin” value was -16%.

As to `C=C1C(O)C2OC3(CCC(/C=C/C(C)C4CC(C)=CC5(OC(CC(C)(O)C(=O)O)CCC5O)O4)O3)CCC2OC1C(O)CC(C)C1OC2(CCCCO2)CCC1C` (stereo not drawn), the Potency is 20 µM (active).

`O=C(NCCC1=CCCCC1)C1CCN(S(=O)(=O)c2cccc3cccnc23)CC1`: the “activity, positive = inhibition of toxin” value was 27%.

As to `CC[N+](CC)(CCO)CCCN1C(=O)C2CC=C(Cl)CC2C1=O` (stereo not drawn), the “activity, positive = inhibition of toxin” value was -10.6%.

On to `CC1=C(C)C(OCCBr)N(c2cc(O)c(Cl)cc2F)C1=O` (stereo not drawn), for which the “activity, positive = inhibition of toxin” value was -15.1%.

With `COc1ccccc1NC(=O)CSc1nnc(CC(=O)Nc2ccccc2F)n1C`, the “activity, positive = inhibition of toxin” value is -1.04%.

For `CC1CCCC(C)N1C(=O)Cn1nnc(-c2ccccc2)n1` (stereo not drawn), the “activity, positive = inhibition of toxin” value was 9.73%.

As to `Cc1noc(C)c1S(=O)(=O)Nc1cccc(CO)c1`, the “activity, positive = inhibition of toxin” value is -26.9%.

Take `COc1ccccc1CN(Cc1cccnc1)S(=O)(=O)c1ccc(-n2cnnn2)c(OC)c1`: the “activity, positive = inhibition of toxin” value was -24.3%.

For the molecule `COc1ccccc1C(=O)Nc1ccc(N2CCN(C(C)=O)CC2)cc1`, the “activity, positive = inhibition of toxin” value is 5.23%.

For `CCOc1ccc2nc(SCC(=O)NC3CCCCC3)[nH]c2c1`, the “activity, positive = inhibition of toxin” value was -7.39%.

Regarding `Cc1c(NC(=O)c2ccc3c(c2)OCO3)cccc1-c1nc2ccccc2o1`, the Potency is 20 µM (active).

With `COc1cccc(OC)c1OCCCOc1ccc(C)cc1Br`, the “activity, positive = inhibition of toxin” value is 28.7%.

For the molecule `c1cc2c(cc1Cn1cnnn1)OCO2`, the “activity, positive = inhibition of toxin” value was -16%.

`CCOC(=O)N1CCN(S(=O)(=O)c2ccc(C(=O)NNc3nc4c(C)cc(C)cc4s3)cc2)CC1`: the Potency was 0.04 µM (active).

Take `CCc1nc2ccccc2c(=O)n1NCCc1ccccc1`: the “activity, positive = inhibition of toxin” value is 30.6%.

For the molecule `CC1Cc2ccccc2N1Cc1cc(=O)n2ccsc2n1` (stereo not drawn), the “activity, positive = inhibition of toxin” value is -26.7%.

As for `CC(=O)c1ccc(N2CCN(C(=O)c3ccc4nc[nH]c4c3)CC2)cc1`, the “activity, positive = inhibition of toxin” value is 21.4%.

Turning to `O=C(c1cc2c(s1)-c1ccccc1OC2)N1CCN(c2ccccc2)CC1`, the “activity, positive = inhibition of toxin” value was -19.8%.

As for `O=C(CCS(=O)(=O)c1cccs1)Nc1ccc(C(=O)NCc2cccs2)cc1`, the “activity, positive = inhibition of toxin” value was -9.28%.

As for `Cc1ccc(C(=O)CSc2nnnn2C(C)C)c(C)c1`, the Potency was 0.449 µM (active).

As for `CCN(CCn1cccn1)Cc1nc(-c2ccccc2)no1`, the “activity, positive = inhibition of toxin” value is 7.23%.

For `CC(=O)Nc1ccc(N2N=C(C)C(N=Nc3ccccc3)C2=O)cc1` (stereo not drawn), the Potency was 11.3 µM (active).

Consider `COc1ccccc1-n1cnnc1SCC(=O)Nc1ccccc1`, for which the Potency is 22.5 µM (active).

As for `CCC(=O)N1CCN(c2ccccc2NC(=O)c2ccc([N+](=O)[O-])o2)CC1`, the Potency is 4 µM (active).

With `O=C(Cn1cnc2cc([N+](=O)[O-])ccc2c1=O)NCc1ccc(Cl)cc1`, the “activity, positive = inhibition of toxin” value was -17.9%.

For `CNC(=O)CSc1nnc(-c2cc(C)cc(C)c2)o1`, the “activity, positive = inhibition of toxin” value is 43.7%.

Consider `CSc1ccc(/C=C/C(=O)N2CCN(c3ccccn3)CC2)cc1`, for which the “activity, positive = inhibition of toxin” value was -0.0265%.

For `COc1ccccc1CNc1nc2ccccc2n1CCN1CCCCC1`, the “activity, positive = inhibition of toxin” value was 45.6%.

`CC1(C)Cc2c(cnn2-c2ccccc2)C(NC(=O)CCN2CCCCO2)C1` (stereo not drawn): the “activity, positive = inhibition of toxin” value is 20.1%.

As for `Cc1ccccc1C(=O)NN1CCOCC1`, the “activity, positive = inhibition of toxin” value is 15.9%.

On to `Cc1nonc1OCCCNc1ccc([N+](=O)[O-])cc1Cl`, for which the Potency is 12.6 µM (active).

Consider `CCCNC(=O)c1ccc2snnc2c1`, for which the “activity, positive = inhibition of toxin” value is -4.26%.
